# Measurements taken from PubChem BioAssay AID1159580 (chemical genetic matrix, 2015).
# Among all 5,500 compounds or so, about 2,000 (36%) were called active. Inconclusive results (about 18%) are left out. The list shows a part of the results. Values without a mark were called inactive. No stated cut-off is given here; in the data, active means normalized growth mostly below about 0.91 (no sharp cut-off); inconclusive means no clear call, values can overlap the other calls; inactive means mostly above about 0.92.
# Assay: chemical genetic growth profiling, strain panel (AID 1159580);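 further: tested at 20 µM; growth read once vehicle control cultures reached saturation at 30 °C; 1 = growth at the plate median or of vehicle wells; lower values mean less growth of the strain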
# Conditions: growth OD
# [1] = S. cerevisiae deletion strains, locus YAL013W, strain DEP1, hits give low values
# [2] = S. cerevisiae deletion strains, locus YDL101C, strain DUN1, hits give low values
# [3] = S. cerevisiae deletion strains, locus YDR150W, strain NUM1, hits give low values
# [4] = S. cerevisiae deletion strains, locus YGR078C, strain PAC10, hits give low values
# [5] = S. cerevisiae deletion strains, locus YHR030C, strain SLT2, hits give low values
# [6] = S. cerevisiae deletion strains, locus YJR075W, strain HOC1, hits give low values
# [7] = S. cerevisiae deletion strains, locus YMR263W, strain SAP30, hits give low values
# [8] = S. cerevisiae deletion strains, locus YNL128W, strain TEP1, hits give low values
# [9] = S. cerevisiae deletion strains, locus YNL322C, strain KRE1, hits give low values
# [10] = S. cerevisiae deletion strains, locus YPL055C, strain LGE1, hits give low values
# [11] = S. cerevisiae deletion strains, locus YPL241C, strain CIN2, hits give low values
# [12] = S. cerevisiae deletion strains, locus YAL040C, strain CLN3, hits give low values
# [13] = S. cerevisiae deletion strains, locus YCL061C, strain MRC1 (second series), hits give low values
# [14] = S. cerevisiae deletion strains, locus YDR363W, strain ESC2, hits give low values
# [15] = S. cerevisiae deletion strains, locus YER002W, strain NOP16, hits give low values
# [16] = S. cerevisiae deletion strains, locus YGR229C, strain SMI1, hits give low values
# [17] = S. cerevisiae deletion strains, locus YNL175C, strain NOP13, hits give low values
# [18] = S. cerevisiae deletion strains, locus YNL197C, strain WHI3, hits give low values
# [19] = S. cerevisiae deletion strains, locus YNL224C, strain SQS1, hits give low values
# [20] = S. cerevisiae deletion strains, locus YOR083W, strain WHI5 (second series), hits give low values
smiles,measurement,setting,value
CN(C)/C=C(\C#N)C(=O)Nc1ccc(F)c(Cl)c1,normalized growth,[1],0.971
same,normalized growth,"S. cerevisiae deletion strains, locus YBR229C, strain ROT2, hits give low values",1.01
same,normalized growth,"S. cerevisiae deletion strains, locus YCL061C, strain MRC1, hits give low values",0.978
same,normalized growth,[2],0.981
same,normalized growth,[3],0.991
same,normalized growth,"S. cerevisiae deletion strains, locus YEL061C, strain CIN8, hits give low values",1.01
same,normalized growth,[4],0.992
same,normalized growth,[5],0.983
same,normalized growth,"S. cerevisiae deletion strains, locus YHR087W, strain rtc3, hits give low values",1.01
same,normalized growth,"S. cerevisiae deletion strains, locus YJR043C, strain POL32, hits give low values",0.97
same,normalized growth,[6],1.01
same,normalized growth,"S. cerevisiae deletion strains, locus YKL190W, strain CNB1, hits give low values",1.01
same,normalized growth,"S. cerevisiae deletion strains, locus YLR039C, strain RIC1, hits give low values",1.07
same,normalized growth,"S. cerevisiae deletion strains, locus YLR058C, strain SHM2 (second series), hits give low values",1.01
same,normalized growth,"S. cerevisiae deletion strains, locus YLR085C, strain ARP6, hits give low values",0.912
same,normalized growth,"S. cerevisiae deletion strains, locus YLR262C, strain YPT6, hits give low values",1.16
same,normalized growth,"S. cerevisiae deletion strains, locus YML094W, strain GIM5, hits give low values",0.988
same,normalized growth,"S. cerevisiae deletion strains, locus YMR219W, strain ESC1, hits give low values",1.01
same,normalized growth,[7],1
same,normalized growth,[8],1
same,normalized growth,"S. cerevisiae deletion strains, locus YNL153C, strain GIM3, hits give low values",0.976
same,normalized growth,"S. cerevisiae deletion strains, locus YNL298W, strain CLA4 (second series), hits give low values",0.97
same,normalized growth,[9],1.02
same,normalized growth,"S. cerevisiae deletion strains, locus YNR030W, strain Alg12, hits give low values",1.01
same,normalized growth,"S. cerevisiae deletion strains, locus YOL006C, strain TOP1, hits give low values",0.965
same,normalized growth,[10],0.959
same,normalized growth,[11],0.977
same,normalized growth,"S. cerevisiae deletion strains, locus YPR135W, strain CTF4, hits give low values",0.991
same,normalized growth,"S. cerevisiae strains, strain wild type, hits give low values",1.01
Cn1c([N+](=O)[O-])cnc1/C=C(\C#N)C(=O)Nc1ccc(F)cc1,normalized growth,"S. cerevisiae deletion strains, locus YAR019C, strain CDC15, hits give low values",0.267 (active)
same,normalized growth,"S. cerevisiae deletion strains, locus YBL105C, strain PKC1, hits give low values",0.368 (active)
same,normalized growth,"S. cerevisiae deletion strains, locus YBR135W, strain CKS1, hits give low values",0.436 (active)
same,normalized growth,"S. cerevisiae deletion strains, locus YBR136W, strain MEC1, hits give low values",0.608 (active)
same,normalized growth,"S. cerevisiae deletion strains, locus YBR160W, strain CDC28, hits give low values",0.639 (active)
same,normalized growth,"S. cerevisiae deletion strains, locus YDL017W, strain CDC7, hits give low values",0.541 (active)
same,normalized growth,"S. cerevisiae deletion strains, locus YDL028C, strain MPS1, hits give low values",0.874 (active)
same,normalized growth,[2],0.852 (active)
same,normalized growth,"S. cerevisiae deletion strains, locus YDL108W, strain KIN28, hits give low values",0.92
same,normalized growth,"S. cerevisiae deletion strains, locus YDL214C, strain PRR2, hits give low values",0.37 (active)
same,normalized growth,"S. cerevisiae deletion strains, locus YDR052C, strain DBF4, hits give low values",0.936
same,normalized growth,"S. cerevisiae deletion strains, locus YDR226W, strain ADK1, hits give low values",0.642 (active)
same,normalized growth,"S. cerevisiae deletion strains, locus YDR477W, strain SNF1, hits give low values",0.104 (active)
same,normalized growth,"S. cerevisiae deletion strains, locus YER123W, strain YCK3, hits give low values",0.408 (active)
same,normalized growth,"S. cerevisiae deletion strains, locus YER133W, strain GLC7, hits give low values",0.3 (active)
same,normalized growth,"S. cerevisiae deletion strains, locus YFL009W, strain cdc4, hits give low values",0.913
same,normalized growth,"S. cerevisiae deletion strains, locus YFL029C, strain CAK1, hits give low values",0.542 (active)
same,normalized growth,"S. cerevisiae deletion strains, locus YFR019W, strain FAB1, hits give low values",0.262 (active)
same,normalized growth,"S. cerevisiae deletion strains, locus YFR028C, strain CDC14, hits give low values",0.2 (active)
same,normalized growth,"S. cerevisiae deletion strains, locus YGR040W, strain KSS1, hits give low values",0.139 (active)
same,normalized growth,"S. cerevisiae deletion strains, locus YGR052W, strain FMP48, hits give low values",0.305 (active)
same,normalized growth,"S. cerevisiae deletion strains, locus YGR092W, strain DBF2, hits give low values",0.118 (active)
same,normalized growth,[5],0.234 (active)
same,normalized growth,"S. cerevisiae deletion strains, locus YHR079C, strain IRE1, hits give low values",0.366 (active)
same,normalized growth,"S. cerevisiae deletion strains, locus YHR082C, strain KSP1, hits give low values",0.371 (active)
same,normalized growth,"S. cerevisiae deletion strains, locus YHR205W, strain SCH9, hits give low values",0.0146 (active)
same,normalized growth,"S. cerevisiae deletion strains, locus YIL147C, strain SLN1, hits give low values",0.741 (active)
same,normalized growth,"S. cerevisiae deletion strains, locus YJL095W, strain BCK1, hits give low values",0.149 (active)
same,normalized growth,"S. cerevisiae deletion strains, locus YJL157C, strain FAR1, hits give low values",0.346 (active)
same,normalized growth,"S. cerevisiae deletion strains, locus YJR016C, strain ILV3, hits give low values",0.436 (active)
same,normalized growth,"S. cerevisiae deletion strains, locus YJR066W, strain TOR1 (second series), hits give low values",0.116 (active)
same,normalized growth,"S. cerevisiae deletion strains, locus YJR066W, strain TOR1, hits give low values",0.207 (active)
same,normalized growth,"S. cerevisiae deletion strains, locus YKL048C, strain ELM1, hits give low values",0.168 (active)
same,normalized growth,"S. cerevisiae deletion strains, locus YKL067W, strain YNK1, hits give low values",0.43 (active)
same,normalized growth,"S. cerevisiae deletion strains, locus YKL101W, strain HSL1, hits give low values",0.157 (active)
same,normalized growth,"S. cerevisiae deletion strains, locus YKL193C, strain SDS22, hits give low values",0.399 (active)
same,normalized growth,"S. cerevisiae deletion strains, locus YKL203C, strain TOR2, hits give low values",0.119 (active)
same,normalized growth,"S. cerevisiae deletion strains, locus YLR113W, strain HOG1, hits give low values",0.319 (active)
same,normalized growth,"S. cerevisiae deletion strains, locus YLR133W, strain CKI1, hits give low values",0.111 (active)
same,normalized growth,"S. cerevisiae deletion strains, locus YLR403W, strain SFP1, hits give low values",0.0176 (active)
same,normalized growth,"S. cerevisiae deletion strains, locus YML070W, strain DAK1, hits give low values",0.28 (active)
same,normalized growth,"S. cerevisiae deletion strains, locus YMR001C, strain CDC5, hits give low values",0.438 (active)
same,normalized growth,"S. cerevisiae deletion strains, locus YMR205C, strain PFK2 (second series), hits give low values",0.139 (active)
same,normalized growth,"S. cerevisiae deletion strains, locus YMR277W, strain FCP1, hits give low values",0.347 (active)
same,normalized growth,"S. cerevisiae deletion strains, locus YNL006W, strain LST8, hits give low values",0.219 (active)
same,normalized growth,"S. cerevisiae deletion strains, locus YNL020C, strain ARK1, hits give low values",0.119 (active)
same,normalized growth,"S. cerevisiae deletion strains, locus YNL161W, strain CBK1, hits give low values",0.324 (active)
same,normalized growth,"S. cerevisiae deletion strains, locus YNL183C, strain NPR1, hits give low values",0.168 (active)
same,normalized growth,"S. cerevisiae deletion strains, locus YNL207W, strain RIO2, hits give low values",0.635 (active)
same,normalized growth,"S. cerevisiae deletion strains, locus YNL222W, strain SSU72, hits give low values",0.411 (active)
same,normalized growth,"S. cerevisiae deletion strains, locus YNL307C, strain MCK1 (second series), hits give low values",0.117 (active)
same,normalized growth,"S. cerevisiae deletion strains, locus YOL078W, strain AVO1, hits give low values",0.47 (active)
same,normalized growth,"S. cerevisiae deletion strains, locus YOL136C, strain PFK27, hits give low values",0.431 (active)
same,normalized growth,"S. cerevisiae deletion strains, locus YOR061W, strain CKA2, hits give low values",0.168 (active)
same,normalized growth,"S. cerevisiae deletion strains, locus YOR119C, strain RIO1, hits give low values",0.162 (active)
same,normalized growth,"S. cerevisiae deletion strains, locus YOR231W, strain MKK1, hits give low values",0.418 (active)
same,normalized growth,"S. cerevisiae deletion strains, locus YOR329C, strain SCD5, hits give low values",0.372 (active)
same,normalized growth,"S. cerevisiae deletion strains, locus YPL031C, strain PHO85, hits give low values",0.104 (active)
same,normalized growth,"S. cerevisiae deletion strains, locus YPL153C, strain RAD53, hits give low values",0.112 (active)
same,normalized growth,"S. cerevisiae deletion strains, locus YPL204W, strain HRR25, hits give low values",0.109 (active)
same,normalized growth,"S. cerevisiae deletion strains, locus YPL209C, strain IPL1, hits give low values",0.476 (active)
same,normalized growth,"S. cerevisiae deletion strains, locus YPL256C, strain CLN2, hits give low values",0.448 (active)
same,normalized growth,"S. cerevisiae deletion strains, locus YPR025C, strain CCL1, hits give low values",0.403 (active)
same,normalized growth,"S. cerevisiae deletion strains, locus YPR106W, strain ISR1, hits give low values",0.968
N#C/C(=C\c1ccc(O)c(O)c1)C(=O)Nc1ccccc1,normalized growth,[1],0.988
same,normalized growth,[12],1
same,normalized growth,[13],1.01
same,normalized growth,[3],0.996
same,normalized growth,[14],1.05
same,normalized growth,[15],1.01
same,normalized growth,[4],1.05
same,normalized growth,[16],0.966
same,normalized growth,[6],1.01
same,normalized growth,"S. cerevisiae deletion strains, locus YMR307W, strain GAS1, hits give low values",1
same,normalized growth,[8],1.04
same,normalized growth,[17],1.03
same,normalized growth,[18],1
same,normalized growth,[19],1.03
same,normalized growth,[9],0.989
same,normalized growth,[20],1.02
same,normalized growth,[10],1.01
same,normalized growth,[11],1.01
Nc1nc2[nH]c(=O)cnc2c(=O)[nH]1,normalized growth,[1],0.996
same,normalized growth,[12],1.06
same,normalized growth,[13],0.994
same,normalized growth,[14],0.985
same,normalized growth,[15],0.949
same,normalized growth,[16],1.01
same,normalized growth,[7],0.99
same,normalized growth,[17],0.983
same,normalized growth,[18],0.977
same,normalized growth,[19],0.987
same,normalized growth,[9],1.01
same,normalized growth,[20],0.988
